Active and inactive are the calls of the source.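 How the source made its calls: active means compounds whose GFP signal falls below 65% of the DMSO control level; inconclusive means fewer than 70 yeast cells counted in the well; inactive means the rest.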
Assay: TOR branch reporter RPL19A-GFP response – cell-based, S. cerevisiae, third cherry pick, flow cytometry, confirmation (AID 504336);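 further: median GFP fluorescence of all gated yeast cells by flow cytometry; ratio of well median fluorescence to plate mean of DMSO wells with DMSO = 100%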
Details: S. cerevisiae RPL19A-GFP strain, 3 h, at 10 µM, active compounds read low

GFP response relative to DMSO, inactive:
COc1cccc(OCc2cc(C(=O)N3CCN(C)C(c4ccccc4)C3)no2)c1 (centres undefined) 96.5%
Cc1cccc(Nc2cc(=O)[nH]c(=O)[nH]2)c1C 98.5%
Cn1c(=O)c2c(n3cnnc13)-c1ccccc1CC21CCCC1 102%
O=C1c2ccccc2C(=O)c2c1cccc2N(CCO)CCO 99.8%
CC(=O)NC(C)c1cc(Cl)c2cccnc2c1O (centres undefined) 99.1%
COc1cc(OC)cc(C(=O)Nc2ccc(-c3nc4ccccc4o3)cc2)c1 103%
Cc1cccc(N/C=C/C(=O)c2ccc(Cl)cc2)c1 99.6%
CSc1nc(Nc2ccc(Cl)cc2)c(C#N)c(=O)[nH]1 98.3%
O=C(O)CCCCCNc1ncnc2ccc(Br)cc12 99.8%
CNc1nc(C)c([N+](=O)[O-])c(Nc2ccc(OC)cc2)n1 102%
C/C(=C\C(=O)c1ccc(Cl)cc1)Nc1ccc(Br)cc1 100%
O=C(Nc1ccccc1Cl)ON=C1c2ccccc2-c2ccccc21 102%
O=C(Nc1ccc(-c2nc3ccccc3o2)cc1)c1cccnc1 101%
Nc1[nH]c(=O)nc(Nc2ccccc2)c1N=O 101%
CCN(CC)C(=O)Oc1ccnc2cc(Cl)ccc12 103%
CCCC(=O)Nn1cnc2c(c1=O)C1(CCCCC1)Cc1ccccc1-2 103%
CCCOCc1ccc(O)c2ncccc12 101%
NC(=O)COc1cccc2cccnc12 102%
COc1ccccc1Nc1nc(NCCC(C)C)nc(N)c1[N+](=O)[O-] 97.8%
COC(=O)c1cc(=O)c2cccc(OC)c2[nH]1 101%
COc1cccc2c(=O)c(C(=O)O)c[nH]c12 98.3%
C/C(=N\NC(=O)c1ccccc1)c1ccccc1F 98.3%
O=C(N/N=C/c1ccccc1F)c1cccc2ccccc12 100%
OCc1ccnc2c(O)cccc12 99.1%
Cc1cccc(C)c1Nc1ncnc(N)c1[N+](=O)[O-] 98.5%
O=c1cc(C(F)(F)F)[nH]c2c(OC(F)(F)F)cccc12 101%
CC1=CN2C(=N)/C(=C/c3ccc(C)o3)C(=O)N=C2S1 101%
CCc1sc(C(=O)Nc2nc(-c3ccccn3)cs2)cc1C 101%
OCCN1CCN(c2ncnc3ccc(Br)cc23)CC1 102%
COc1ccc(OC)c2c(=O)cc(C(=O)O)[nH]c12 92.3%
COc1ccc(OC)c(N/C(C)=C/C(=O)c2ccccc2)c1 103%
Nc1cccc2c1C(=O)c1ccc(Cl)cc1C2=O 102%
Cn1c(NCCCO)nc2c(c1=O)C1(CCCCC1)Cc1ccccc1-2 102%
Cc1ccc(C(=O)/C=C/Nc2cccc(O)c2)cc1 101%
C/C(=N\NC(=O)c1cccc2ccccc12)c1cccnc1 98.3%
O=C(N/N=C/c1ccccc1)c1cccc2ccccc12 98.3%
CC(=O)Nc1ccc(-c2nc3ccccc3o2)cc1 99.6%
CC(=O)Nn1cnc2c(c1=O)C1(CCCCC1)Cc1ccccc1-2 99.1%
C=CCNc1nc(N)c([N+](=O)[O-])c(Nc2ccccc2OC)n1 102%
